PubChem BioAssay AID588446 (NMMLSC, 2011)
The source made the active and inactive calls.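 The calls were made as follows: active = dose fit with top-dose inhibition above 36% and EC50 error under a fifth of EC50, and EC50 under 30 µM; inactive = the rest.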

Target: Integrin alpha-4 (Homo sapiens) (UniProt P13612)
Experiment: VLA-4 ligand competition with LDV-FITC, dose response, orthogonal assay, cell-based, plate-based, flow cytometry, set 2 (AID 588446)
Conditions: cells, LDV-FITC binding displacement; series mostly up to 66.7 µM

Sequence of Integrin alpha-4 (Homo sapiens) (P13612 whole entry, looked up): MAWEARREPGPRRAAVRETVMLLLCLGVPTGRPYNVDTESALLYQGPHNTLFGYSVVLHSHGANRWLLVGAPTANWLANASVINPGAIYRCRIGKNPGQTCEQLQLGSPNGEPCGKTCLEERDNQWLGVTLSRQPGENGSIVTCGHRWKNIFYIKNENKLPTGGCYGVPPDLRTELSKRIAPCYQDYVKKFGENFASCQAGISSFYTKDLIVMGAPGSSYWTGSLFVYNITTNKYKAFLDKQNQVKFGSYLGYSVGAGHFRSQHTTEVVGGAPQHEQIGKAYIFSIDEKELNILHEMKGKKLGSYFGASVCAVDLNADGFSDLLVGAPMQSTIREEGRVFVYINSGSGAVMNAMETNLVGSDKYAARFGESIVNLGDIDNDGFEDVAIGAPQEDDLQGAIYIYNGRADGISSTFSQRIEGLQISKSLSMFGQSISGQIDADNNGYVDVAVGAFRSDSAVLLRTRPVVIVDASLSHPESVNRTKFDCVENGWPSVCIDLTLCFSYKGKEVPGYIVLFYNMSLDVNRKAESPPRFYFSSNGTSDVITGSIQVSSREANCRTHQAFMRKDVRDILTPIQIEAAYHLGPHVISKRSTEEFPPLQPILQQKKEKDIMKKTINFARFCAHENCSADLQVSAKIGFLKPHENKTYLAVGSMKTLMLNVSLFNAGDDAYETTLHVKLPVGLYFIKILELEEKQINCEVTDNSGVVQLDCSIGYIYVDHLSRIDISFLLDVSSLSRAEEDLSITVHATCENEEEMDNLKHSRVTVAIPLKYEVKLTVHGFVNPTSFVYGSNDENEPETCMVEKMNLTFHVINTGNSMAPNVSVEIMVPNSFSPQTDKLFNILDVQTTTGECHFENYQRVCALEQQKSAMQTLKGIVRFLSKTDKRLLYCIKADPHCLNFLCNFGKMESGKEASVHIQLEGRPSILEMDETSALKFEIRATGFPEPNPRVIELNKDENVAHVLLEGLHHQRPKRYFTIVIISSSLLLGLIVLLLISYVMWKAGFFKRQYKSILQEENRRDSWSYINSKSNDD

outcome, inactive:
CC(=O)N(C)Cc1nc2ccccc2n1CCOc1ccc(C)cc1
Cc1nc(C)c(C(=O)N2CCCC2c2nc3ccccc3s2)s1 (stereo not given)
Cc1cc(C(=O)N2CCCC2c2nc3ccccc3s2)on1 (stereo not given)
COCCn1c(C2CC(=O)N(c3cccc(C)c3)C2)nc2ccccc21 (stereo not given)
Cc1oc(-c2cccs2)nc1CN1C(=O)C2CC=CCC2C1=O (stereo not given)
COc1ccccc1N1CCN(CC(=O)c2ccc(F)cc2)CC1
CCN1CC(c2nc3ccccc3n2Cc2ccccc2)CC1=O (stereo not given)
CN1CC(c2nc3ccccc3n2CCOc2ccccc2)CC1=O (stereo not given)
COCCn1c(C2CC(=O)N(Cc3ccco3)C2)nc2ccccc21 (stereo not given)
COCCn1c(C2CC(=O)N(c3ccccc3C)C2)nc2ccccc21 (stereo not given)
Cn1cc(C(=O)N2CCCC2c2nc3ccccc3s2)cn1 (stereo not given)
Cc1ccc(-c2nc(CN3C(=O)C4CC=CCC4C3=O)cs2)cc1 (stereo not given)
CCn1c(C2CC(=O)N(c3ccccc3OC)C2)nc2ccccc21 (stereo not given)
COc1ccccc1Cn1c(C2CC(=O)N(C)C2)nc2ccccc21 (stereo not given)
CSc1ccccc1OCc1cc(C(=O)N2CCCC2)no1
O=C1C2CC=CCC2C(=O)N1Cc1csc(Cc2ccccc2)n1 (stereo not given)
CN(Cc1ccco1)C(=O)c1ccc(-n2cnc3ccccc32)cc1
Cc1ccc(C)n1-c1ccc(C(=O)N(C)Cc2ccco2)cc1
CCOc1ccccc1N1CC(c2nc3ccccc3n2C)CC1=O (stereo not given)
O=C(c1ccc(OCCN2CCCCC2)cc1)c1c(-c2ccc(O)cc2)sc2cc(O)ccc12
